In general, Inhibition refers to the share of the control response that was lost under treatment. A higher Inhibition goes with a response far below the control.

The subject of the test is Plasmodium falciparum. Briefly: GSK_TCMDC: Inhibition of Plasmodium falciparum 3D7 in whole red blood cells, using parasite LDH activity as an index of growth. Test compounds present at 2uM. It counts as functional.
Turning to `CS(=O)(=O)NCCCNCc1ccc(-c2ccc(-c3nc4cc(F)ccc4[nH]3)cc2)cc1.O=C(O)C(F)(F)F`, the Inhibition is 100%.

The molecule `CCC(CC(C)C(=O)O)=C(c1ccccc1)c1ccccc1` (stereo unspecified) registered an Inhibition of 98%.

Molecule `COCCN1CCC(N(Cc2ccc(-c3ccc(C(F)(F)F)cc3)cc2)C(=O)Cn2c(CCc3cccc(F)c3F)cc(=O)c3c2CCC3)CC1.O=C(O)C(O)C(O)C(=O)O` came in with an Inhibition of 85%.

In the case of `O=C(Nc1ccc([N+](=O)[O-])cc1O)Nc1ccccc1Oc1ccccc1`, the Inhibition is 92%.

Molecule `CCc1cc2c(Sc3nc4ccccc4[nH]3)ncnc2s1` had an Inhibition of 97%.

With `O=C(Nc1cccc(CN2CCN(C(=O)c3ccccc3)CC2)c1)c1cccs1.O=C(O)C(F)(F)F`, the Inhibition is 95%.

For the molecule `CC(=O)Oc1cc(OCc2ccccc2)c(OC(C)=O)c(OCc2ccccc2)c1`, the Inhibition came out at 94%.

In turn, `N#Cc1ccc(-c2ccc(C(=O)NCCCCN3CCC(c4ccncc4)CC3)cc2)cc1` showed an Inhibition of 94%.

In turn, `CN(Cc1ccccc1)C1CCCN(c2cc(NC(=O)c3ccc(F)cc3)ccn2)C1.O=C(O)C(F)(F)F` (stereo unspecified) yielded an Inhibition of 93%.

Molecule `O=C(N[C@H]1CCN(Cc2ccc(OC3CCN(Cc4ccccc4)CC3)c(Cl)c2)C1)c1ccc(Cl)c(Cl)c1.O=C(O)C(F)(F)F` gave an Inhibition of 99%.

Regarding `COc1ccc2nccc([C@@H](O)CN3CCC(NC(=O)c4cccc(-c5cc(C)no5)c4)CC3)c2c1`, the Inhibition was found to be 93%.

Molecule `O=C(Nc1ccc(Cl)cc1)Nc1cccc(-c2cccc(-c3nc4cc(F)ccc4[nH]3)c2)c1` gave an Inhibition of 100%.

`COc1ccc(OCCCN2CCN(CC(c3ccc(F)cc3)N3CCN(C(C)C)CC3)CC2)c2ccccc12.O=C(O)C(F)(F)F` (stereo unspecified) yielded an Inhibition of 100%.

Regarding `CN(CC(=O)Nc1ccc(F)cc1)C(=O)c1ccc(-c2ccc(F)cc2)o1`, the Inhibition is 89%.

`COc1ccc2[nH]c(/C=C/c3cccc4ccc(C)nc34)nc2c1`: the Inhibition was 98%.

`CCN1CCN(c2cc(C)c3cc(NC(=O)c4cccc(OC)c4)ccc3n2)CC1` returned an Inhibition of 99%.

With `COc1cc2nc(NCC3CCCCC3)nc(NCc3ccccc3)c2cc1OC`, the Inhibition was determined as 100%.

`CN(C)Cc1c(O)ccc2[nH]c(-c3ccc(OC(F)(F)F)cc3)nc12` gave an Inhibition of 100%.

In turn, `C[C@@H](NC(=O)c1nn(-c2ccc(Cl)cc2)c(=O)c2ccccc12)C(C)(C)C` displayed an Inhibition of 95%.

As to `CC(=O)CC(=O)N1CCN(c2ccccc2)CC1`, the Inhibition came out at 85%.

`Cc1cc(=NN=Cc2ccccc2Cl)c2cc(F)ccc2[nH]1` registered an Inhibition of 100%.

`O=C(Nc1cc(Cl)cc(Cl)c1)c1cc(Cl)c(=O)n(Cc2cccc(Cl)c2)c1`: the Inhibition came to 100%.

Molecule `COc1cc2c(cc1OC)CN(CCCCNC(=O)c1ccc(NC(=O)c3cc(Cl)cc(Cl)c3)cc1)CC2` registered an Inhibition of 99%.

Take `O=C(NC1CCN(Cc2cccc(C(F)(F)F)c2)CC1)c1ccc(-c2cccc(C(F)(F)F)c2)s1.O=C(O)C(F)(F)F`: the Inhibition was determined as 94%.

`CCN(CC)CCOc1c(Cl)cc(Cl)cc1CNCCCNc1cc(=O)c2ccccc2[nH]1` showed an Inhibition of 97%.

As for `COc1cccc(C(=O)Nc2ccc(Oc3ccc(Cl)cc3)cc2)c1`, the Inhibition is recorded as 92%.
